Compounds with a hit are over-represented: about 7.9% of the library has one in this group of screens.
MCF10A rerep: induces DNA re-replication in MCF 10a normal breast cells. AID 624296. MCF 10A DNA re-replication, Hoechst nuclear intensity, 48 h. Potency, µM (titrated, usually from 46.1 µM), for inactives: top-dose activity, positive = re-replication, most hits filed as activators. actives 2.9% (n = 350,000); also: % of control where 0% means no effect; nearly all actives have a fitted effect of over 50% in size
KB-3-1 tox: kills parental KB-3-1 adenocarcinoma cells; KB-3-1 viability, CellTiter-Glo ATP luminescence, 72 h; Potency, µM (top dose mostly 46.1 µM), most hits filed as cytotoxic; actives 1.4% (n = 400,000); AID 1347075; also: % is scaled to controls: 0 for no effect and ±100 for the full control effect; nearly all actives have a fitted effect of over 60% in size
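Multi-concentration cytotoxicity screen in KB-3-1 cells grown in DMEM lacking phenol red with 10% FBS. After 72 h at 37 °C with compound, ATP-dependent luminescence was recorded.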
KB-V1 cytotox: KB-V1 MDR subline cytotoxicity | actives 3.4% (n = 400,000) | KB-V1 MDR cells viability, CellTiter-Glo, 72 h | Potency, µM (top dose mostly 46.1 µM), most hits filed as cytotoxic; also: % is scaled to controls: 0 for no effect and ±100 for the full control effect; nearly all actives have a fitted effect of over 60% in size
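KB-V1, DMEM (no phenol red) + 10% FBS; cpd pin-transferred, titration series; 72 h, 37 degrees C; CellTiter-Glo, luminescence. Data normalized, curve-fit.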
HT1080-NT tox: kills 2HG-producing HT-1080-NT fibrosarcoma cells; HT-1080-NT fibrosarcoma viability, CellTiter-Glo ATP luminescence, 48 h; Potency, µM (top dose mostly 46.1 µM), for inactives: at the highest dose activity, negative = less viability, hits mostly cytotoxic; actives 1.6% (n = 360,000); AID 686970;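 also: NT is the 2HG producing partner of a matched IDH1 knockdown line; 0% = DMSO-treated cells and -100% = media-only wells without cells; nearly all actives have a fitted effect of over 55% in size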
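Viability by CellTiter-Glo luminescence after 48 h compound exposure at 37C of HT-1080-NT cells (750/well, RPMI, 5% FBS). % activity scaled between DMSO wells and medium-only wells, then curve-fitted and categorized by curve class.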
SW480 rerep: DNA re-replication induction in SW480 cells; SW480 DNA re-replication, Hoechst DNA content imaging, 48 h; Potency, µM (highest dose often 46.1 µM), for the others: at the highest dose re-replication activation, most hits filed as activators; actives 1.8% (n = 340,000); AID 624297; also: % of control where 0% means no effect; nearly all actives have a fitted effect of over 55% in size
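Readout is total intensity of Hoechst-stained nuclei, excited at 405 nm and collected at 500-530 nm. Compound treatment lasted 48 hr at 37 C in 5% CO2 before staining.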
HT1080 IDH1KD tx: kills HT-1080 cells with IDH1 knockdown; HT-1080 IDH1 knockdown viability, ATP luminescence, 48 h; actives 2% (n = 360,000); Potency, µM (titrated, usually from 46.1 µM), for inactives: top-dose activity, negative = toxicity, most hits filed as cytotoxic; AID 686971;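 also: 0% = DMSO wells and -100% = cell-free medium wells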
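Using the IDH1-knockdown HT-1080 line run in the same batch and compound series as the NT line, viability after 48 h at 37 °C was determined by CellTiter-Glo luminescence and expressed as % activity.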
The depositor's hits bear a star; i = inactive; ? = inconclusive; . = not tested or not shown; [ ] = another dose, or the depositor's remark. Calls follow the shape of the dose curve; as a rule, active = well fitted curve in the direction sought with a large enough effect; inconclusive = small, poorly fitted or top-dose-only effect, or another doubt; inactive = no such curve, though single readings can be large; an effect the other way counts as inactive or inconclusive. Potency is read from the fitted curve at half-maximal effect.

SMILES | MCF10A rerep | KB-3-1 tox | KB-V1 cytotox | HT1080-NT tox | SW480 rerep | HT1080 IDH1KD tx
Cc1ccc(-c2nnn(CC(=O)N(CC(=O)NC3CCCC3)c3ccc(F)c(Cl)c3)n2)o1 | 16% | ? | ? | ? | -3%[9.22 µM] | 16µM*
COc1ccc(Cc2c(C3CCCCC3)nc3c4ccccc4ccn23)c(C)c1 | . | i | i | -24% | . | ?
O=S(=O)(Nc1ccc2c(c1)OCCO2)c1c(F)cccc1F | 3% | i | i | 13% | -6% | 4%
COc1ccc([N+](=O)[O-])cc1NC(=O)CC(C)c1ccccc1 (stereo not given) | -7% | i | i | 11% | 2% | 4%
CCC1=NN(C(=O)C(=O)Nc2ccccc2OC)C(O)(C(F)(F)F)C1 (stereo not given) | ? | i | i | 2.8µM* | -2% | 1.4µM*
NNc1nc2cccnc2n(CCNc2ncc(C(F)(F)F)cc2Cl)c1=O | 21µM* | ? | ? | -22% | 1% | ?
Cc1ccc(NNC(=O)c2ccno2)cc1Cl | 13% | i | i | ? | 6% | 3.7µM*
COc1ccccc1Oc1coc2cc(OC(=O)N3CCOCC3)ccc2c1=O | 6% | ? | 23µM* | 3% | -6% | 4%
COCCCn1c(C)nnc1SCC(=O)Nc1ccc(C(C)=O)cc1 | 0% | i | i | 3% | -7% | 3%
Cc1noc(NS(=O)(=O)c2ccc(NC(=O)c3ccc(F)cc3)cc2)c1C | -9% | . | . | 0% | 0% | 1%
Cc1cccc(/C=N/Nc2cc(N3CCOCC3)nc(N3CCOCC3)n2)c1 | ? | ? | 15µM* | ? | 2.1µM* | ?
COc1cc(C(=O)N/N=C/c2cc([N+](=O)[O-])cs2)cc(OC)c1OC | 5.8µM* | ? | 1.2µM* | 2.9µM* | ? | 1.5µM*
Oc1cccc(-c2csc(C(O)(c3ccccc3)C(F)(F)F)n2)c1 (stereo not given) | . | i | i | ? | . | -17%
CC(=O)Nc1ccc(NCc2cccs2)cc1 | -15% | i | i | -8% | -6% | -1%
CC(C)c1ccc(/C=C/C(=O)Nc2nc3ccc([N+](=O)[O-])cc3s2)cc1 | -3% | i | i | 0% | -14% | 4%
COc1cc(C(=O)NC(=S)Nc2ccc([N+](=O)[O-])cc2)cc(OC)c1OC | ? | i | i | -5% | 1% | -9%
Cc1ccccc1-c1nc(S(=O)(=O)c2ccccc2)c(NCCCN2CCOCC2)o1 | -3% | 23µM* | i | -1% | 5% | 0%
COc1ccc(/C=C/C(=O)NCCc2ccc(OC)c(OC)c2)cc1 | 1% | i | i | 5% | 2% | 20%
O=C(Nc1cccc(-c2csc(-c3ccccc3)n2)c1)c1cccs1 | 13% | i | 15µM* | ? | -1% | -24%
Cc1cccc(NCC(=O)c2c(N)n(C)c(=O)n(C)c2=O)c1C | -1% | i | i | -1% | -3% | -8%
O=C(CCN1C(=O)C2CCCCC2C1=O)Nc1nc(-c2ccc(F)c(F)c2)cs1 (stereo not given) | ? | i | i | -12% | -4% | -8%
CC(=O)NC(c1cccs1)c1cc([N+](=O)[O-])c2cccnc2c1O (stereo not given) | ? | ? | i | ? | ? | 10µM*
O=C(OCc1cc(Cl)cc2c1OCOC2)c1cccnc1Cl | 0% | i | i | 0% | 4% | 9%
COc1ccc(CC(=O)c2ccc(OC)c(OC)c2C)cc1OC | 0% | 6.5µM* | 2.3µM* | ? | ? | -18%
CCOC(=O)c1sc(-c2cccc(C(F)(F)F)c2)nc1O | ? | ? | i | -13% | ? | 4%
SMILES | MCF10A rerep | KB-3-1 tox | KB-V1 cytotox | HT1080-NT tox | SW480 rerep | HT1080 IDH1KD tx
CS(=O)(=O)C1=NSC2=NC(=O)/C(=C\c3ccc(-c4ccccc4)o3)C(=N)N21 | 2% | . | . | . | -7% | .
CC(Nc1ccccc1CO)C(=O)Nc1cccc(Cl)c1Cl (stereo not given) | ? | i | i | -21% | ? | -11%
CCCc1nc2ccc(C)cn2c1Cc1ccccc1C(F)(F)F | . | i | i | 26µM* | . | 33µM*
CCC(C)NCCOCCOc1ccc(Cl)cc1Br (stereo not given) | 3% | i | i | 21µM* | 21% | ?
CCCCN(CC)c1nc(N)c2c(N)nc(OCC)cc2c1C#N | 23µM* | i | i | -5% | ? | -10%
Cn1ccsc1=NC(=O)c1ccccc1F | -1% | i | i | 10% | -8% | 9%
O=S1(=O)C=C(SCc2ccc(F)cc2)Nc2ccccc21 | 1% | i | i | 26% | 1% | 11%
COc1ccc(N(CC(=O)Nc2cccc3ccccc23)S(C)(=O)=O)cc1 | ? | i | i | 3% | -39% | 3%
COc1cc(CN(CC2CCCO2)C(=O)c2cccs2)cc(OC)c1OC (stereo not given) | -1% | i | i | 10% | -8% | -3%
CCc1noc(C)c1C(=O)OC(C)C(=O)Nc1ccc2c(c1)OCO2 (stereo not given) | 4% | i | i | 5% | -1% | 2%
Cc1ccc(S(=O)(=O)c2cc3ccc(O)cc3oc2=O)cc1C | 2.3µM* | i | i | -2% | 2.3µM* | -4%
CN(C)c1ccc(-c2cc(O)c3ncccc3c2)cc1 | -17% | i | i | . | ? | .
COc1ccccc1-c1cnc(C(O)c2ccc(C(C)(C)C)cc2)[nH]1 (stereo not given) | . | ? | 21µM* | -7% | . | ?
O=C(O)c1cccc(Nc2nc3ccccc3nc2NS(=O)(=O)c2ccccc2)c1 | 14% | i | i | 1% | 1% | -1%
CC(C)(C)c1ccc(S(=O)(=O)NCCN2CCOCC2)cc1 | . | i | i | 3% | . | 2%
Cc1cc2cc3c(=O)[nH]c(=O)cc-3n(CC(O)C(O)C(O)CO)c2cc1C (stereo not given) | . | i | i | -8% | . | -14%
CN=C(Nc1ccc2c(c1)OCO2)SC1CC(=O)N(c2ccccc2)C1=O (stereo not given) | 6% | i | 18µM* | -15% | 0% | -12%
O=C(O)c1ccc(-c2nc3ccccc3[nH]2)cc1 | 11% | i | i | 1% | 4% | 1%
O=C(O)c1cccc(Nc2nc(-c3cc4ccccc4oc3=O)cs2)c1 | ? | i | ? | -17% | 11% | -2%
CCN(CC)c1ccc(C=Nc2ccc(C#N)cc2)c(O)c1 | 0% | i | i | 0% | 1% | -7%
CCOC(=O)NC(=O)CSc1nnnn1-c1ccc(C)cc1 | 0% | i | i | 11% | -9% | 2%
